Screening results deposited in PubChem by several laboratories.
Bim-Mcl-1: inhibitors of Bim peptide binding to Mcl-1, primary screen, biochemical, bead-based flow cytometry, multiplex | actives 0.1% (n = 190,000) | inhibition, % at 10 µM | Induced myeloid leukemia cell differentiation protein Mcl-1 (Homo sapiens), Q07820 | Bim peptide-Mcl-1 binding; in the data active means inhibition above about 40%
Target sequence (Q07820 whole entry, looked up): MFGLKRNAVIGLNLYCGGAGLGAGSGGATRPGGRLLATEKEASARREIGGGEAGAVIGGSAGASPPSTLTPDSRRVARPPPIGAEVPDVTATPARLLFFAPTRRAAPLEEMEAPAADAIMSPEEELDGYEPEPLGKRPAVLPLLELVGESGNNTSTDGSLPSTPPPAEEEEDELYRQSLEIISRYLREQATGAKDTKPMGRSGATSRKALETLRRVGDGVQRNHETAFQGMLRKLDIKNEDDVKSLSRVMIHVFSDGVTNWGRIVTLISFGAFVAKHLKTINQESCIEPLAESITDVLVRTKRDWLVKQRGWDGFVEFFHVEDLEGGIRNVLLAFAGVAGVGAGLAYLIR
14-3-3 Bad PPI: inhibitors of 14-3-3 zeta/Bad binding, primary screen, biochemical, TR-FRET, bovine 14-3-3 zeta | inhibition, % at 21.7 µM | TR-FRET 14-3-3zeta/Dy647-pBad peptide displacement, 1 h | 14-3-3 protein zeta/delta (Bos taurus), P63103 | AID 781, 2007 | actives 0.71% (n = 220,000);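 active means inhibition above about 70%, limit read from the data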
Mcl1-Noxa inh: Mcl-1/Noxa binding inhibitors, primary screen, biochemical, TR-FRET, 1536-well | inhibition, % at 21.7 µM | TR-FRET Mcl-1/Noxa peptide binding, 2 h | actives 1.5% (n = 220,000);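 active means compounds that cut the protein-peptide binding signal by more than 50% relative to plate controls in a single-dose test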;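 further: His-tagged Mcl-1 with rhodamine Noxa BH3 peptide and terbium anti-His antibody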
MCL1 BIM primary: inhibitors of MCL1 binding to BIM-BH3, primary screen, biochemical, fluorescence polarization; Induced myeloid leukemia cell differentiation protein Mcl-1 (Homo sapiens), Q07820; actives 0.68% (n = 320,000); inhibition, % at 10.9 µM; GST-MCL1 / FITC-Bim-BH3 fluorescence polarization;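 active means inhibition above the mean inhibition of all tested compounds plus 3 SD, set per campaign, cut at about 40% in these data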;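 further: higher means more loss of mP so more displacement of Bim peptide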
Mcl1 Bid PPI: Mcl-1/Bid binding inhibitors, primary screen, biochemical, TR-FRET, 1536-well; Induced myeloid leukemia cell differentiation protein Mcl-1 (Homo sapiens), Q07820; TR-FRET Mcl-1/Bid-Dy647 peptide binding; inhibition, % at 21.7 µM; actives 0.97% (n = 220,000);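 active means compounds that cut the binding signal by more than half at the single screening dose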;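 further: His-tagged Mcl-1 with europium anti-His antibody binding Bid BH3 peptide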
Large screens that a line does not name were inactive. Sampled rows, rich in hits. Any-hit rate of the full collection: about 2.5%.

COc1ccc(CNCc2c(C(=O)N(C)C)nc3ccc(Cl)cn23)c(OC)c1	none
O=C(O)c1cnc2ccccc2n1	none
Cc1cc(OCC(=O)Nc2ccc(N3CCN(C(=O)c4ccco4)CC3)cc2)cc(C)c1Cl	Mcl1 Bid PPI 56.6
COc1cc(OC)nc(Oc2ccccc2C(=O)Oc2cccc(C)c2)n1	Mcl1 Bid PPI 53
COC(=O)[C@@H]1C[C@@]2(O)[C@H](O)[C@H](O)[C@H](O)C[C@H]2N1Cc1cc(F)ccc1F	none (no result: Bim-Mcl-1)
CCN(CC)c1ccc(NC(=O)c2nc3nc(C)cc(C(F)F)n3n2)cc1	Mcl1-Noxa inh 58
CCOc1ccc(CN2CCN(S(=O)(=O)c3ccc(NC(C)=O)cc3)CC2)cc1OC	Mcl1 Bid PPI 52
COc1cc2c(cc1OC)C(c1ccccc1)N(C(=O)CCl)CC2 (configuration not stated)	none
Cc1ccc(NC(=O)CN2C(=O)S/C(=C\c3cc(C)n(-c4ccc(C(=O)O)cc4)c3C)C2=O)cc1	none
N#CC1=C(N)N(c2ccc(F)cc2)C2=C(C1c1ccc(O)cc1)S(=O)(=O)CC2 (configuration not stated)	Mcl1-Noxa inh 90 (no result: MCL1 BIM primary)
NC(=O)C1CCN(C(=O)c2cccc(S(=O)(=O)N3CCc4ccccc4C3)c2)CC1	none
O=C(Nc1ccccc1-c1ccccc1)NC1CC2CCCC(C1)N2Cc1ccc(F)cc1 (configuration not stated)	none
COc1cccc(C(=O)N2CCN(Cc3ccccn3)CC2)c1OC	Mcl1 Bid PPI 68.5
CCN(CC)CC(C)OC(=O)c1cc(OC)c(OC)c(OC)c1 (configuration not stated)	Mcl1 Bid PPI 50.7
COc1ccc(CNC(=O)C2CCC(CNS(=O)(=O)c3cccs3)CC2)cc1 (configuration not stated)	none (no result: Bim-Mcl-1, 14-3-3 Bad PPI, Mcl1-Noxa inh, Mcl1 Bid PPI)
CN(C(=O)c1ccc(C#N)cc1)c1nnc(-c2cnccn2)s1	Mcl1 Bid PPI 86 (no result: Bim-Mcl-1)
O=C(O)CC(CC(=O)Nc1ccc2ccccc2n1)c1ccccc1 (configuration not stated)	none (no result: Bim-Mcl-1)
COc1ccc2c(c1)CCN(C(=O)CCl)C2C1C(=O)CCCC1=O (configuration not stated)	none
CCCCN(C)CCCNC(=O)c1cn(CC)c2ccc(S(=O)(=O)N3CCc4ccccc4C3)cc2c1=O	Mcl1-Noxa inh 52.7
CCC(=O)NC(=S)N1CCN(c2ccc([N+](=O)[O-])cc2Cl)CC1	none
COC(=O)C(Cc1ccccc1)NC(=O)CNC(=O)c1ccc(Br)cc1 (configuration not stated)	none (no result: Bim-Mcl-1, 14-3-3 Bad PPI, Mcl1-Noxa inh, Mcl1 Bid PPI)
COc1cccc(CNC(=O)C23CN(Cc4ccccc4)CC2C(c2ccc([N+](=O)[O-])cc2)=NO3)c1 (configuration not stated)	14-3-3 Bad PPI 71
Clc1ccc(OCCCNCc2ccccc2)c(Br)c1	Mcl1 Bid PPI 70.3
CN(C)c1ccc(NC(=O)c2cn(-c3ccccc3)nc2-c2cccs2)cc1	Mcl1-Noxa inh 76.8
CC1CCCN(C(=S)Nc2ccc3nc4n(c(=O)c3c2)CCCCC4)C1 (configuration not stated)	Mcl1 Bid PPI 97
COc1ccccc1CNc1nc(-c2cc(C)n(C)c2C)cs1	14-3-3 Bad PPI 96.2, Mcl1-Noxa inh 89.6, Mcl1 Bid PPI 64.5 (no result: MCL1 BIM primary)
Cc1ccc(CSc2nnc([C@@H]3CCCN3)o2)cc1	Mcl1 Bid PPI 63
CCCCN(C(=O)CSc1nnc(-c2ccc(OC)cc2)n1C(C)C)c1c(N)n(Cc2ccccc2)c(=O)[nH]c1=O	Mcl1-Noxa inh 61.8
CCOc1ccc(C(C)=O)cc1CSc1nnc(-c2ccoc2C)n1N	none
CCN(CC)c1ccc2cc(C(N)=O)c(=N)oc2c1	none
O=C(/C=C/Nc1cccc(F)c1)c1ccco1	Mcl1 Bid PPI 86.7
Cc1noc(/C=C/N(C)C)c1S(=O)(=O)N1CCc2ccccc21	none
O=C(Nc1ccc(-c2nc3cc(Cl)ccc3c(=O)o2)cc1)c1ccco1	Mcl1 Bid PPI 71.5
COc1ccc(NC(=O)/C=C2\SC(=O)NC2=O)cc1	none
COc1ccc(NC(=S)Nc2ccc3nc(C)c(C)nc3c2)cc1	none
Cc1ccc(NC(=O)CCc2c(C)nc3ncnn3c2C)cc1	none
O=C(C(c1ccccc1)c1ccccc1)N1CCN(c2ccccn2)CC1	none
